Experimental data: PubChem BioAssay AID1259240 (Keith Lab, Institute of Cancer Science, University of …, 2017)
Calls of active or inactive are those of the source. Cut-off read from the data, not from the text of the source: active = fold change mostly below about -2 (no sharp cut-off); inactive = mostly above about -1.8.

Test: modulation of TERT promoter-driven luciferase – cell-based, luciferase reporter, human, primary screen (AID 1259240)
Details: A2780 TERT promoter luciferase reporter, 16 h; at 20 µM, fold versus average of vehicle-only wells

Fold change, inactive:
CCOC(=O)C1=C(CS(=O)(=O)c2ccc(F)c(Cl)c2)NC(=O)NC1c1ccc(Cl)cc1 (stereo not given) 1.33, Cc1nc2c3ccccc3n3c(CCCC(=O)NCc4ccccn4)nnc3n2n1 -1.25, Cc1c(NC(=O)C2CC(c3ccc(F)cc3)=NO2)c(=O)n(-c2ccccc2)n1C (stereo not given) 1.46, CN(CC(=O)Nc1ccc2c(c1)OCO2)S(=O)(=O)c1ccc2c(c1)c(=O)n(C)c(=O)n2C -1.32, Cc1ccc(-c2nc3cnccn3c2Nc2ccccc2C)o1 -1.64, COc1ccccc1-c1c(C)nn2c(N(C)CCC#N)cc(C)nc12 -1.5, CCOC(=O)c1nnn(-c2nonc2N)c1CNc1ccc(F)cc1 1.3, CCOC(=O)C1=C(CS(=O)(=O)c2ccc(C)cc2)NC(=O)NC1c1ccc(OC)cc1OC (stereo not given) -1.29, CC1CCC[C@@H](C)N1C(=O)Cc1ccc(NC2=NC3CS(=O)(=O)CC3S2)cc1 (stereo not given in full) -1.64, Cn1c(=O)c(=O)n(C)c2cc(S(=O)(=O)N3CCCC3C(=O)Nc3nccs3)ccc21 (stereo not given) 1.15, CC1CCN(C(=O)Cn2cc(/C=C3/C(=O)Nc4ccccc43)c3ccccc32)CC1 1.13, COc1ccc(-c2cc(N3C(=O)Nc4ccccc4N3O)n[nH]2)cc1OC 1.2, COCCn1c(SCC(=O)Nc2cc(C)on2)nc2c(c1=O)SC(C)C2 (stereo not given) -1.21, CC(C)Cc1c(O)nc(SCCN2CCOCC2)[nH]c1=O -1.64, CC1=NN(c2nc3ccccc3nc2-n2nc(C)cc2C)C(=O)C1 -1.08, O=C(CCC(=O)NC1CCCC1)NNc1nc2ccccc2c2nc(-c3ccccc3)nn12 -1.47, O=C(CSc1ncnc2ccccc12)Nc1cccc(F)c1 1.32, O=c1c2ccccc2nc(N2CCOCC2)n1Cc1ccccc1 -1.33, Cc1cc(C)n(-c2nc3ccccc3n3nnnc23)n1 1.46, O=C(CN1C(=O)C2(OCCO2)c2ccccc21)c1ccc(F)cc1 1.12, O=C(CC1C(=O)N(c2cccc(Cl)c2)C(=O)N1Cc1cccs1)Nc1ccccc1 (stereo not given) 1.26, O=S(=O)(NCc1ccc2c(c1)OCO2)c1cccc2cccnc12 -1.35, CC(=O)N1CCC(N(C(=O)Nc2ccc(F)cc2)C2CCCC2)CC1 -1.02, CCc1ccc2[nH]cc(S(=O)(=O)c3ccc(C)c(C)c3)c(=O)c2c1 1.15, C=C1c2cc(CC)ccc2NC(=O)N1c1ccc(C)cc1 1.01, CSc1ccc(CCNc2ccc3nnc(-c4ccccc4)n3n2)cc1 1.07, CC(C)Cc1cc(C(=O)Nc2cnn(Cc3ccc(F)cc3)c2)no1 -1.44, Cc1ccc(SCc2nc3sccn3c2Br)cc1 -1.17, NC(=O)c1c(NC(=O)c2csc3c2CCCC3)sc2c1CCCC2 -1.89, CSc1cccc(NC(=O)C2CCN(S(=O)(=O)c3ccc4c(c3)oc(=O)n4C)CC2)c1 -1.36, O=S(=O)(Nc1cccc(C(F)(F)F)c1)c1cccc2cccnc12 -1.42, CC1(C)CNC(=O)c2sc(NC(=O)CN3CCOCC3)nc2C1 -1.75, Cn1c2ccccc2c2c(C(=O)Nc3ccccc3F)cn(C3CCCC3)c(=O)c21 -1.15, CC1=CC2=NC(=O)/C(=C\c3cc(C)n(-c4ccccc4F)c3C)C(=N)N2O1 -1.81, Cc1nc2c3ccccc3nc(NNC(=O)CCC(=O)N3CCCC(C)C3)n2n1 (stereo not given) -1.02

Fold change, active:
COC(=O)c1ccc(CSc2nc(-c3ccco3)cc(C(F)(F)F)n2)o1 -2.77, O=C(NC1(C(F)(F)F)NC(=O)N(Cc2ccco2)C1=O)c1ccncc1 (stereo not given) -2.35, Cc1nn(-c2nc3ccccc3[nH]2)c(=O)c2ccccc12 -14.7, CCOC(=O)c1nn(-c2ccc(F)cc2)c(=O)c2c(NC(=O)CCCl)scc12 -3.04

outcome, inactive:
CCC(Sc1nnc(-c2c[nH]c3ccccc23)n1CCOC)C(=O)OC (stereo not given)
